# Source: PubChem BioAssay AID1863 (Southern Research Specialized Biocontainment Screening …, 2009)
# “And” between values parts separate entries of the source, which are not always exact repeats. Identical values can stand only once. Screen size: about 300,000 compounds; about 480 (0.16%) were called active.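 How the source made its calls: active means inhibition over 29.93%, a cutoff 3 SD above the screen mean, later confirmed by dose response; inconclusive means inhibition over 29.93% but no dose response follow-up; inactive means inhibition at most 29.93% or unconfirmed.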 Only a sample is shown. Entries with a potency or affinity are not part of this list.
# Assay: inhibitors of PhoP regulon expression, primary screen, Salmonella Typhimurium, GFP reporter (AID 1863);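 further: 0% = low Mg2+ inducing control and 100% = high Mg2+ repressing control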
# Conditions: S. Typhimurium PhoP-regulated promoter GFP reporter, 4 h; at 50 µM; stronger effect = higher value
row,SMILES,inhibition
1,O=C(CCCN1C(=O)c2ccccc2C1=O)Nc1ccccn1,-1.86% (inactive)
2,CCC1(c2ccccc2)NC(=O)N(CC(=O)Nc2cc(S(=O)(=O)N3CCOCC3)ccc2OC(C)C)C1=O (stereo unspecified),-0.1% (inactive)
3,COc1ccc(C(=O)CCC(=O)NCCc2c[nH]c3ccccc23)cc1,8.52% (inactive)
4,Cc1cccc(NS(=O)(=O)c2cccs2)c1,16.6% (inactive)
5,Cc1nc([N+](=O)[O-])c(Br)n1CC(=O)c1ccc(Br)cc1,8.26% (inactive)
6,Cc1nc([N+](=O)[O-])c(Br)n1CC(=O)c1ccc(F)cc1,7.24% (inactive)
7,O=[N+]([O-])c1c(Nc2ccccc2O)cc(Cl)c2nonc12,16.1% (inactive)
8,Nc1cc(Nc2ccccc2)c2nonc2c1[N+](=O)[O-],-3.49% (inactive)
9,O=[N+]([O-])c1c(Nc2ccc(O)cc2)cc(Cl)c2nonc12,20% (inactive)
10,Nc1cc(N2CCCCCC2)c2nonc2c1[N+](=O)[O-],-3.85% (inactive)
11,Cc1c(NC(=O)c2ccc(S(=O)(=O)N3CCOCC3)cc2)c(=O)n(-c2ccccc2)n1C,-7.51% (inactive)
12,OCCC1CN(Cc2cccn2-c2ccccn2)CCN1C1CCCC1 (stereo unspecified),-4.15% (inactive)
13,COc1ccccc1C(c1nnnn1C1CCCC1)N1CCN2CCCC2C1 (stereo unspecified),2.8% (inactive)
14,CCC1(C)Cc2c(sc3nc(SCC(=O)c4ccccc4)[nH]c(=O)c23)CO1 (stereo unspecified),-14.9% (inactive)
15,Nc1nonc1-n1nnc(C(=O)N/N=C/c2ccc(Br)cc2)c1CSC1=NCCS1,44.3% (inactive)
16,Nc1nonc1C(=O)N/N=C/c1ccc(Br)o1,-2.96% (inactive)
17,Nc1nonc1C(=O)N/N=C/c1cc2c(cc1Br)OCO2,3.06% (inactive)
18,Nc1nonc1-n1nnc(C(=O)N/N=C/c2c(Cl)cccc2Cl)c1CSC1=NCCS1,6.32% (inactive)
19,O=C(NCc1ccco1)C1CCCN(S(=O)(=O)c2ccc(Cl)cc2)C1 (stereo unspecified),0.1% (inactive)
20,COc1ccc(-c2cccc(NC(=O)COc3ccc(Cl)cc3)c2)nn1,-8.03% (inactive)
21,CCCCCCCC[n+]1cccc(C(=O)N(CC)CC)c1,7.46% (inactive)
22,CCCCCCCCCC[n+]1cccc(C(=O)N(CC)CC)c1,11% (inactive)
23,CCC(=O)NC(=S)Nc1ccc(N2CCN(C(=O)c3ccc(Cl)cc3)CC2)cc1,2.66% (inactive)
24,CC(=O)/C=C1\SC(CC(=O)O)C(=O)N1c1ccccc1 (stereo unspecified),-3.51% (inactive)

row,SMILES,inhibition
1,COc1ccc2nc(SCC(N)=O)cc(C)c2c1,-2.01% (inactive)
2,CN1CCCC(CN2c3ccccc3Sc3ccccc32)C1 (stereo unspecified),5.69% (inactive)
3,CC1CCN(CC(O)CN2c3ccccc3Sc3ccccc32)CC1 (stereo unspecified),11.3% (inactive)
4,Cc1c(N=Cc2cc(Br)cc(Br)c2O)cccc1C(=O)O,20.2% (inactive)
5,O=C(O)c1cccc(N/N=C/c2cc(Br)cc(Br)c2O)c1,-5.01% (inactive)
6,N#CCCn1nc(-c2ccccc2)c2ccccc2c1=O,0.37% (inactive)
7,Cc1ccc(N2C(=O)Nc3ccccc3C2(O)C(=O)N2CCN(c3ccccn3)CC2)cc1C (stereo unspecified),1.22% (inactive)
8,O=C(CS(=O)(=O)c1ccccc1)NC1CCCCC1,-0.8% (inactive)
9,CC(CC(=O)Nc1ccccc1)NCCCN1CCCC1=O (stereo unspecified),-13.5% (inactive)
10,COc1ccc(C(=O)Nc2ccccc2C(=O)N2CCCCC2C)cc1 (stereo unspecified),-7.49% (inactive)
11,Cc1ccc(S(=O)(=O)N2CC(=NN=C(N)N)C2)cc1,6.04% (inactive)
12,NC(N)=NN=C1CCC(c2ccccc2)CC1 (stereo unspecified),-4.95% (inactive)
13,COc1ccc(/C=N/NC(=O)c2ccc(COc3ccccc3Cl)o2)cc1,2.77% (inactive)
14,CC(=O)Nc1ccc(Nc2nnc(-c3ccc(C)c(S(N)(=O)=O)c3)c3ccccc23)cc1,-2.89% (inactive)
15,CC(C)(C)C1=CC(=O)C(N2CCOCC2)=CC1=O,-2.73% (inactive)
16,CC1=C(C)C(=O)C(N2CCOCC2)=CC1=O,-8.01% (inactive)
17,CC(NC(=O)COc1ccc(Oc2ccccc2)cc1)C(=O)O (stereo unspecified),-6.64% (inactive)
18,CC(=O)c1cccc(NC(=O)Nc2ccccc2)c1,4.67% (inactive)
19,Oc1c(C(c2ccc(Cl)cc2)N2CCCC2)cc(Cl)c2cccnc12 (stereo unspecified),4.49% (inactive)
20,O=C(NC(c1ccc(Cl)cc1)c1cc(Cl)c2cccnc2c1O)c1cccnc1 (stereo unspecified),6.03% (inactive)
21,CCOC(=O)N1CCN(S(=O)(=O)c2cccc3cccnc23)CC1,-11% (inactive)
22,CCC(=O)NC(c1ccc(OC)cc1)c1cc(Cl)c2cccnc2c1O (stereo unspecified),2.08% (inactive)
23,CN1CCN(C(c2cccnc2)c2ccc3cccnc3c2O)CC1 (stereo unspecified),-7.68% (inactive)
24,CN1CCN(C(c2ccc(C(F)(F)F)cc2)c2ccc3cccnc3c2O)CC1 (stereo unspecified),0.72% (inactive)

row,SMILES,inhibition
1,OCCN1CCN(C(c2cccs2)c2ccc3cccnc3c2O)CC1 (stereo unspecified),-47.6% (inactive)
2,COc1ccc(C(NC(C)=O)c2cc(Cl)c3cccnc3c2O)cc1OC (stereo unspecified),3% (inactive)
3,CCC(c1nnnn1C(C)(C)CC)N(CCCN1CCOCC1)Cc1cc2cccc(C)c2[nH]c1=O (stereo unspecified),1.45% (inactive)
4,CCn1nc(C)c(/C=N/NC(=O)Cn2nc(C)cc2C)c1C,-4.2% (inactive)
5,CCCCNC(=O)c1cc(-c2ccc(OC)c(OC)c2)on1,3.01% (inactive)
6,Cc1c(C#N)c(N)nc2c3c(sc12)NC(=O)CC3c1ccccc1 (stereo unspecified),-5.65% (inactive)
7,COc1cccc(NC(=O)c2cc([N+](=O)[O-])ccc2NCc2cccnc2)c1,-4.37% (inactive)
8,CCOC(=O)c1cn(CC(=O)Nc2cccc(F)c2)nn1,-11.4% (inactive)
9,O=C(Cn1c(C(=O)O)cc2ccccc21)c1ccccc1,-2.79% (inactive)
10,Cc1ccc(N2C(=O)N(CC(=O)N3CCOCC3)C(=O)C2C)cc1 (stereo unspecified),2.04% (inactive)
11,COC(C(=O)Nc1ccnn1C1CCN(C(=O)c2ccc(C)cc2)CC1)c1ccccc1 (stereo unspecified),5.45% (inactive)
12,O=S1(=O)CCOC[C@H](CC2CCCCC2)N1Cc1cccc(C(F)(F)F)c1,9.84% (inactive)
13,CC(=O)NC(c1ccccc1)c1cc(Cl)c2cccnc2c1O (stereo unspecified),18.9% (inactive)
14,CCC(=O)NC(c1cccs1)c1cc(Cl)c2cccnc2c1O (stereo unspecified),14.8% (inactive)
15,CC(=O)NC(c1ccc(C)cc1)c1cc(Cl)c2cccnc2c1O (stereo unspecified),-1.88% (inactive)
16,O=C(NC(c1ccccc1)c1cc(Cl)c2cccnc2c1O)c1cccnc1 (stereo unspecified),-10.8% (inactive)
17,COc1ccc(C(NC(C)=O)c2cc(Cl)c3cccnc3c2O)cc1 (stereo unspecified),5.56% (inactive)
18,CCOc1ccc(C(Nc2cccnc2)c2cc(Cl)c3cccnc3c2O)cc1 (stereo unspecified),3.11% (inactive)
19,Oc1c(C(c2ccccn2)N2CCC(Cc3ccccc3)CC2)cc(Cl)c2cccnc12 (stereo unspecified),-3.77% (inactive)
20,CCCc1cc(=O)[nH]c(SCC(=O)Nc2ccc(Br)cc2)n1,-7.86% (inactive)
21,CC1CCN(S(=O)(=O)c2ccc3c(c2)c(=O)c(C(=O)NCc2ccccc2Cl)cn3C)CC1,5.92% (inactive)
22,Cc1ccc(/C=C/C(=O)c2ccccc(=O)c2O)c(C)c1,7.66% (inactive)
23,Cc1ccc2occ(/C=C/C(=O)c3ccccc3O)c(=O)c2c1,1.62% (inactive)
24,O=C(/C=C/c1ccccc1Cl)c1ccc(O)cc1,2.4% (inactive)

row,SMILES,inhibition
1,O=C(/C=C/c1ccc(O)c(O)c1)c1ccccc1O,-12% (inactive)
2,Cc1cccc(/C=C/C(=O)c2cc(Br)ccc(=O)c2O)c1,23.4% (inactive)
3,O=C(/C=C/c1ccccc1Cl)c1ccc[nH]1,11.1% (inactive)
4,C=CCNC(=O)CSc1nnc(-c2ccccn2)n1Cc1ccccc1,7.3% (inactive)
5,CCOC(=O)c1ccc(NC(=O)c2ccccc2N(C)S(=O)(=O)c2ccccc2)cc1,1.33% (inactive)
6,Cc1ncc(CSCC(=O)Nc2cc(C(F)(F)F)ccc2Cl)c(CO)c1O,3.52% (inactive)
7,C=C1CCC(OC(C)=O)C2(C)CCC3C(C)C(=O)OC3C12O (stereo unspecified),5.69% (inactive)
8,CC[N+](C)(C)CCN(Cc1ccc(Cl)cc1)c1ccccn1,1.17% (inactive)
9,COc1ccc(CN(CCN(C)C)c2ccccn2)cc1,5.26% (inactive) and 0.005% (inactive)
10,Cc1cccc(CCNC(=O)CN(C)S(=O)(=O)c2ccc3c(c2)c(=O)n(C)c(=O)n3C)c1,10.3% (inactive)
11,Cc1ccc(N2C(=O)N(Cc3ccccc3C)c3ccccc3S2(=O)=O)cc1,3.76% (inactive)
12,O=C(N/N=C/c1ccc(O)c2ncccc12)c1cccc(Br)c1,-1.53% (inactive)
13,Oc1ccc(F)c2cccnc12,-2.12% (inactive)
14,Cc1ccccc1N=Nc1ccc(O)c2ncccc12,-2.25% (inactive)
15,Cc1ccc(N=Nc2ccc(O)c3ncccc23)cc1,0.67% (inactive)
16,CN(c1ccc(C(=O)Nc2ccccc2C(=O)N2CCCC2)cc1)S(C)(=O)=O,1.89% (inactive)
17,CCn1c(C(=O)O)c(CC(=O)Nc2ccccc2OC)c2ccccc21,-3.77% (inactive)
18,CCC/C=C1/CCCOC(C(=O)NCc2ccccn2)(C(F)(F)F)C1 (stereo unspecified),4.57% (inactive)
19,COC(=O)c1ccccc1NC(=O)Nc1ncccc1C,8.31% (inactive)
20,C=CCn1c(-c2sc3nc(C)cc(C)c3c2N)n[nH]c1=S,1.92% (inactive)
21,CN(Cc1ccccc1)S(=O)(=O)c1ccc(Cl)c(C(=O)NCCc2ccccn2)c1,-2.89% (inactive)
22,Cc1ccc(S(=O)(=O)NC(=O)NCc2ccc(F)cc2)cc1,-2.51% (inactive)
23,COc1ccc(-c2nnc(SCC(=O)NC(=O)NCc3ccccc3)o2)cc1,2.48% (inactive)
24,CCCc1cc(=O)oc2cc(C)cc(OCC(=O)NCCCN3CCCC3=O)c12,-4.85% (inactive)
